The values below come from PubChem BioAssay (EPA / NIEHS).

Molecules are shown by their SMILES. Results filed as inconclusive are left out. Active and inactive are the calls of the source. The calls were made as follows, unless noted: active = hit-call score of the fitted dose curve at least 0.9, where 1 is the maximum; inactive = score below 0.9.

A short description of assay [1]: BSK_BT_PBMCCytotoxicity: PBMC Cytotoxicity Assessment in the BioMAP Diversity Plus: BT Assay (AID 2284225).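 Also: PBMC viability measured by Alamar Blue dye reduction fluorescence.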 Conditions: primary human B cells with PBMC. An outline of the steps:
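Viability by Alamar Blue reduction (6 h, ex/em 546/580 nm) after 90 h culture of SEB/TSST-1-activated PBMC (20 ng/mL each) given compound 1 h before activation. DMSO served as baseline for curve fitting.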

Read-out in assay [2]: Secreted IgG (sIgG), gene 3500
In words: BSK_BT_sIgG: BioMAP Diversity Plus: BT Assay for Secreted IgG (sIgG) Biomarker Activity (AID 2284226). To be noted: primary human B cells with PBMC. The gist of the method: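 Cells (B cells with peripheral blood mononuclear cells) are dosed, cultured 24 h, then supernatant IgG is measured by ELISA. DMSO serves as negative control; curves are fitted for signal increase.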

Assay [3] in a line: BSK_BT_Bcell_Proliferation: Viability Assessment in the BioMAP Diversity Plus: BT Assay for B cell Proliferation (AID 2284227). To be noted: primary human B cells with PBMC. The gist of the method:
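Human B cells co-cultured with PBMC were dosed with test chemicals and relative cell number was quantified by SRB staining at 72 h. Cells were fixed in 10% TCA, stained with 0.1% SRB and read at 560 nm. Activity was fitted in the positive direction against DMSO.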

Read-out in assay [4]: Interleukin 6 (IL6), IL6 (gene 3569)
In words: BSK_BT_xIL6: BioMAP Diversity Plus: BT Assay for Interleukin 6 (IL6) Biomarker Activity (AID 2284228). Conditions: primary human B cells with PBMC. The gist of the method:
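Human B cell/PBMC co-culture; secreted IL-6 quantified by Luminex xMAP 24 h after chemical dosing, fitted relative to DMSO. Parallel PBMC viability by Alamar Blue after 1 h pretreatment, 20 ng/mL SEB and TSST-1, 90 h incubation.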

Read-out in assay [5]: Interleukin 17A (IL17A), IL17A (gene 3605)
In words: BSK_BT_xIL17A: BioMAP Diversity Plus: BT Assay for Interleukin 17A (IL17A) Biomarker Activity (AID 2284229). To be noted: primary human B cells with PBMC. An outline of the steps:
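Co-culture of human B cells and PBMC, dosed for 24 h in 96-well format. Secreted IL-17A measured with Luminex xMAP; gain-direction fitting against DMSO as baseline.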

Read-out in assay [6]: Tumor necrosis factor (Homo sapiens) (UniProt P01375)
In words: BSK_BT_xTNFa: BioMAP Diversity Plus: BT Assay for Tumor necrosis factor alpha (TNF-alpha) Biomarker Activity (AID 2284230). Conditions: primary human B cells with PBMC. An outline of the steps:
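B cells with PBMC in co-culture, dosed and sampled at 24 h; secreted TNF-alpha measured by Luminex xMAP bead assay. Activity fitted in the gain direction against DMSO as negative control and baseline.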

Read-out in assay [7]: Vascular cell adhesion molecule 1 (VCAM1), VCAM1 (gene 7412)
The assay is described as follows: BSK_MyoF_VCAM1: BioMAP Diversity Plus: MyoF Assay for Vascular cell adhesion molecule 1 (VCAM1) Biomarker Activity (AID 2284231). To be noted: primary human lung fibroblasts. An outline of the steps:
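Primary human lung fibroblasts (BioMAP MyoF system) dosed with chemical, VCAM-1 measured by ELISA 24 hours later. Fitted in the positive direction against DMSO; parallel SRB staining assessed cytotoxicity.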

Assay [8] can be described thus: TAMU_PeakParms_SingleDonor1434_Chronotropy: Texas A&M University (TAMU) 1.5-hr Human Induced Pluripotent Stem Cell (iPSC)-derived Cardiomyocytes Calcium (Ca+2) Flux Assay for Cardiotoxicity: Chronotropy (changes in peak frequency) (AID 2284217). Conditions: actives raise or lower the signal. An outline of the steps: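 iPSC-derived cardiomyocytes (single donor 1434) dosed at 0.2, 1, 10 and 100 uM in 0.5% DMSO for 1.5 h at 37C; Ca2+ dye fluorescence gave average beat frequency. Zero-beat points removed; bidirectional fit versus DMSO, POD as EC05.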

The nature of assay [9]: TAMU_PeakParms_SingleDonor1434_QT: Texas A&M University (TAMU) 1.5-hr Human Induced Pluripotent Stem Cell (iPSC)-derived Cardiomyocytes Calcium (Ca+2) Flux Assay for Cardiotoxicity: QT (decay-rise ratio) (AID 2284235; active = hit-call score of the fitted dose curve at least 0.9, where 1 is the maximum). The gist of the method:
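Decay/rise ratio of calcium-flux fluorescence scored after 90 min exposure (37C) of donor 1434 iPSC cardiomyocytes to 0.2–100 uM (0.5% DMSO). Beat-cessation and severe-notch points removed; POD is EC05, a 5% rise over DMSO.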

The nature of assay [10]: CCTE_Mundy_HCI_Cortical_Synap_Neur_Matur_SynapseCount: CCTE's Synaptogenesis and Neurite Maturation Assay in rat cortical cells for Synapse Count, Mundy Lab (AID 2284218). An outline of the steps:
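Cells were plated, allowed 2 hr to attach, treated with AraC at DIV 5, then exposed to chemicals from DIV 7 until DIV 12. After fixation and MAP2/synaptophysin immunolabelling, synapses per neuron were quantified by automated imaging against DMSO.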

Assay [11] can be described thus: CCTE_Mundy_HCI_Cortical_Synap_Neur_Matur_NeuriteCount: CCTE's Synaptogenesis and Neurite Maturation Assay in rat cortical cells for Neurite Count, Mundy Lab (AID 2284222).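 Also: exposure from day 7 to day 12 in vitro with readout at day 12.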 The gist of the method:
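Rat primary cortical cells; AraC added at DIV 5, chemicals dosed with media change at DIV 7 through DIV 12. MAP2/synaptophysin/Hoechst immunostaining, high-content imaging of neurite number; fitted relative to DMSO.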

A short description of assay [12]: CCTE_Mundy_HCI_Cortical_Synap_Neur_Matur_CellBodySpotCount: CCTE's Synaptogenesis and Neurite Maturation Assay in rat cortical cells for Cell Body Spot Count, Mundy Lab (AID 2284223). An outline of the steps:
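Primary rat cortical cultures, AraC added at DIV 5; dosed DIV 7 through DIV 12 […]. Fixed, stained for MAP2 and synaptophysin with Hoechst; cell body-associated synaptophysin puncta per neuron counted by high-content imaging, loss vs DMSO.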

Assay [13] is described as follows: CCTE_Mundy_HCI_hNP1_Pro_ResponderAvgInten: CCTE's Proliferation Assay in human neuroprogenitor cells, Mundy Lab (AID 2284224; active = hit-call score of the fitted dose curve at least 0.9, where 1 is the maximum). The gist of the method: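 Proliferation was scored as BrdU labelling intensity in human neural progenitors derived from WA09 embryonic cells, measured 26.25 hours after chemical dosing. Activity was fitted relative to DMSO.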
A short description of assay [14]: CCTE_Mundy_HCI_Cortical_NOG_NeuronCount: CCTE's Neurite Outgrowth Assay in rat cortical cells for Neuron Count, Mundy Lab (AID 2284236; active = hit-call score of the fitted dose curve at least 0.9, where 1 is the maximum;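 also: neurons counted by imaging betaIII-tubulin and Hoechst stained cortical cells; cells exposed to compound for about 48 hours before fixation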). An outline of the steps: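 Read-out: neuron number by high-content imaging of betaIII-tubulin (Alexa Fluor-488) and Hoechst-labelled rat primary cortical cells.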

Sequence of Tumor necrosis factor (Homo sapiens) (P01375 whole entry, looked up): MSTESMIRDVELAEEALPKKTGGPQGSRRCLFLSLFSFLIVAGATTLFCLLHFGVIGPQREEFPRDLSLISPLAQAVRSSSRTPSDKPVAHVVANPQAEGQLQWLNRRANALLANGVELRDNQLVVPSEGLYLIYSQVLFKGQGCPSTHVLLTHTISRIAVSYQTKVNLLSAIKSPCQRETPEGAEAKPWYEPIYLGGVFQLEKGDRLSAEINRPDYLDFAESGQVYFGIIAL

As a reminder, the AC50 is the concentration giving half of the maximal activity seen. With `c1ccc(CCc2ccccc2)cc1`, the result in assay [1], in [2], in [3], in assay [4], in assay [5] and in [6] was inactive. Also, the AC50 in [7] is 31 µM (active).

For the compound `CC(C)NCC(O)COc1ccc(CC(N)=O)cc1` (configuration not stated), the outcome in assay [8] and in assay [9] was inactive.

Regarding `CC(C=O)Cc1ccc(C(C)(C)C)cc1` (configuration not stated), the outcome in [1], in [2], in [3], in assay [4], in assay [5] and in assay [6] was inactive. The result in assay [7] was inactive.

Regarding `CC=Cc1ccc(OCC)c(O)c1`, the result in [1], in [3], in assay [4], in assay [5], in [6] and in [7] was inactive. Further, the AC50 in assay [2] was 12.9 µM (active).

`CCC(C)c1cc([N+](=O)[O-])cc([N+](=O)[O-])c1OC(=O)OC(C)C` (configuration not stated): the AC50 in assay [1] was 20 µM (active); in assay [2], 11.1 µM (active); in [3], 26.7 µM (active); in assay [4], 30.4 µM (active); in assay [5] it was 30.7 µM (active); in assay [6], 33.5 µM (active). Further, the AC50 in [7] was 8.46 µM (active).

For the compound `CN(C)CCOC(C)(c1ccccc1)c1ccccn1` (configuration not stated), the compound was called inactive in assay [10], in assay [11], in assay [12], in assay [13] and in [14].

In the case of `C=C(C)C(=O)OCCOCCOCCOCCOC(=O)C(=C)C`, the outcome in [1], in [3], in assay [4], in [5], in [6] and in [7] was inactive. Also, in assay [2], the AC50 is 20 µM (active).

For the compound `C=C(C)C(=O)OCC(CC)(COC(=O)C(=C)C)COC(=O)C(=C)C`, the outcome in [1] and in assay [5] was inactive. Moreover, the AC50 is 3.08 µM (active) in assay [2]; 25.5 µM (active) in [3]; 19.7 µM (active) in assay [4]; 19.7 µM (active) in assay [6]; 11.2 µM (active) in [7].

For `O=C1c2ccccc2C(=O)c2c(O)ccc(O)c21`, the AC50 in assay [1] was 11 µM (active); in assay [2], 0.36 µM (active); in [3] it was 11.8 µM (active); in assay [4], 0.0172 µM (active); in assay [6], 11 µM (active). Further, the result in assay [5] and in [7] was inactive.

Take `CCCCCCCCCCCCCCCC(=O)OC/C=C(C)/C=C/C=C(C)/C=C/C1=C(C)CCCC1(C)C`: the outcome in assay [1], in assay [3], in assay [5], in assay [6] and in [7] was inactive. The values for the AC50 in [2] and in assay [4] were 20 µM (active) and 31.2 µM (active), respectively.

For the compound `COCCc1ccc(OCC(O)CNC(C)C)cc1` (configuration not stated), the result in [10], in assay [11], in assay [12] and in assay [14] was inactive.
